Screening results as filed in PubChem BioAssay.
Pol iota inh: DNA polymerase iota (human) inhibition. Potency, µM (highest dose often 115 µM), for the others: at the top dose activity, negative = inhibition, usual class: inhibitors. Pol iota fluorescent replication assay, 10 min. actives 1% (n = 390,000). Q9UNA4; also: potency is read from the fitted curve at half-maximal effect
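Fluorescent replication assay read twice, at 0 min and 10 min after adding 50 nM (final) substrate. Enzyme (10 nM) and compounds were first incubated 15 min at room temperature; enzyme-free buffer wells were negative controls.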
WRN helicase inh: WRN helicase (human) inhibition. Q14191. WRN helicase unwinding, fluorescent forked duplex, kinetic. Potency, µM (titrated, usually from 114 µM), for inactives: at the top dose activity change, negative = inhibition, most hits filed as inhibitors. actives 0.46% (n = 360,000). AID 651768; also: potency is read from the fitted curve at half-maximal effect; % is scaled to controls: 0 for no effect and ±100 for the full control effect; nearly all actives have a fitted effect of over 55% in size
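Kinetic fluorescence helicase assay: unwinding of a quenched forked DNA duplex (100 nM final) with 2 mM ATP final raises red fluorescence (525/598 nm). Compounds sat 15 min at room temperature with 20 nM WRN beforehand.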
Pol beta inh: blocks human DNA polymerase beta activity. Pol beta primer extension/strand displacement, fluorescence kinetic. P06746. Potency, µM (doses to about 114 µM), for inactives: at the highest dose activity change, negative = inhibition, hits mostly inhibitors. AID 485314. actives 1.3% (n = 340,000); also: potency is read from the fitted curve at half-maximal effect; % is scaled to controls: 0 for no effect and ±100 for the full control effect
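Pol beta (10 nM) was preincubated with compound for 15 min at room temperature. The reaction was then started with 50 nM substrate and read immediately and after a further 10 min at room temperature.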
POLH inh: blocks human DNA polymerase eta activity; Q9Y253; recombinant Pol eta, fluorescent DNA replication assay; Potency, µM (doses to about 114 µM), inactives show at the highest dose activity change, negative = inhibition, most hits filed as inhibitors; actives 1.2% (n = 390,000); AID 588591; also: potency is read from the fitted curve at half-maximal effect; % is scaled to controls: 0 for no effect and ±100 for the full control effect
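Pol eta (10 nM) was preincubated with compounds for 15 min at room temperature, after which fluorescent replication substrate (50 nM final) was added to start the reaction. Fluorescence was read kinetically at 0 and 10 min.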
Pol kappa inh: inhibitors of human DNA polymerase kappa; Potency, µM (doses to about 107 µM), for inactives: top-dose activity, negative = inhibition, actives largely listed as inhibitors; AID 588579; purified Pol kappa, fluorescent DNA synthesis assay, 10 min; Q9UBT6; actives 0.53% (n = 400,000); also: potency is read from the fitted curve at half-maximal effect; % is scaled to controls: 0 for no effect and ±100 for the full control effect
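Kinetic fluorescence readout at 0 and 10 min followed reaction start with substrate at 50 nM final. Beforehand, enzyme (10 nM Pol kappa) stood 15 min with compound at room temperature; buffer-only wells were negative controls.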
PI5P4Ka inh: PI5P4K alpha (human) kinase inhibition. PI5P4Kalpha enzyme, ADP-Glo luminescence, 60 min; hits give low values. actives 1.2% (n = 330,000). max response, %; active = max response of -50% or lower; inconclusive = between -30% and -50%; inactive = -30% or higher; also: value at the top dose of about 77 µM; % is scaled to controls: 0 for no effect and ±100 for the full control effect
Target sequence (P48426 whole entry, looked up): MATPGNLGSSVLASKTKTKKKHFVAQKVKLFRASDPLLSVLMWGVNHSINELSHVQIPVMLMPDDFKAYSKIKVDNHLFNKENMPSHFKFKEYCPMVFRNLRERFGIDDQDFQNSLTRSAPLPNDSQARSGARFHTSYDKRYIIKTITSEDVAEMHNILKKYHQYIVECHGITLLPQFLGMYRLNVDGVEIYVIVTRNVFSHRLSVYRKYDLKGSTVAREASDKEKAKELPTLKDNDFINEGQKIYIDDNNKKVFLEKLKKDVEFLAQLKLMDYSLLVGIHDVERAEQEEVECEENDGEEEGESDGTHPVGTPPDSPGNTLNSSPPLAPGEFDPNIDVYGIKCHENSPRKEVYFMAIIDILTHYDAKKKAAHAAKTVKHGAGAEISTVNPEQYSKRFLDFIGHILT
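Luminescence from ADP-Glo served as readout of PI5P4Kalpha activity in a qHTS format. Reaction: enzyme, substrate, compound, ATP at 5 microM final, 60 min at RT.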
The depositor's hits bear a star; ? = inconclusive; · = not tested or not shown; ! = repeats disagree; [ ] = dose if it differs, or a comment. The list is not random: actives were taken first. Their share in the collection is about 2.8%. Unless noted, calls follow the shape of the dose curve; as a rule, active = well fitted curve in the direction sought with a large enough effect; inconclusive = small, poorly fitted or top-dose-only effect, or another doubt; inactive = no such curve, though single readings can be large; an effect the other way counts as inactive or inconclusive.

SMILES	Pol iota inh	WRN helicase inh	Pol beta inh	POLH inh	Pol kappa inh	PI5P4Ka inh
CCN(Cc1cccc(S(=O)(=O)O)c1)c1ccc(C(=C2C=CC(=[N+](CC)Cc3cccc(S(=O)(=O)O)c3)C=C2)c2ccc(O)cc2S(=O)(=O)O)cc1	2.2µM*	·	·	·	2.8µM*	·
O=C(NC(=S)Nc1ccc(NC(=O)c2ccco2)cc1)c1ccccc1	89µM*	-11%[11.6 µM]	45%	0%	11%	6
O=C(O)c1cc2ccccc2c2c1C(=O)c1ccccc1-2	·	-12%	·	-5%	·	-14
O=C(N/N=C/c1ccoc1)c1ccccc1O	?	-9%[11.6 µM]	22µM*	45µM*	?	?
COc1ccc(N2Cc3cccc(C(=O)O)c3C2=O)cc1	?	50µM*	7.1µM*	4µM*	?	?
Cc1ccc(C(C)C)cc1-n1nnc(-c2cccc(Cc3ccc4ccccc4c3)c2)c1C(C)O (centres undefined)	·	-1%	·	-11%	·	-1
COc1ccc(OC)c(/C=N\Nc2nccs2)c1	40%	0%	·	-1%	-3%	-27
CCn1c2ccccc2c2cnc(N=CN(C)C)c(C#N)c21	11%	-17%[57.1 µM]	5%	-25%	-14%	-6
COc1ccc(NC2CCCN(C(=O)c3cc(CC(C)C)nc(N)n3)C2)cc1 (centres undefined)	-20%	2%	-17%	-6%	4%	0
O=C(N/N=C/c1cccc(O)c1)c1cc(-c2ccc3c(c2)OCO3)n[nH]1	?	4%	?	-12%	-8%	-21
O=C1NC[C@H](CCCCN2CCN(CC3CCCCC3)C(=O)C2=O)N(CCc2ccccc2)C1=O	·	4%	·	·	·	0
CC1N=C(SCC(=O)c2ccc(F)cc2)N2C(C)N=C(SCC(=O)c3ccc(F)cc3)N12 (centres undefined)	·	-3%	·	-1%	·	?
O=C(O)c1ccccc1-c1ccccc1C(=O)Nc1ccc(F)cc1	105%	4%	-1%	7%	-3%	-11
CCN(CC(=O)NCCCN1CCOCC1)S(=O)(=O)c1ccc(F)cc1	111%	-3%	22%	-7%	-10%	-5
COc1ccc(OC)c(CNC(=O)c2ccc(NC(=O)c3nsc4ccccc34)cc2)c1	89µM*	·	40%	-8%	-8%[60.1 µM]	·
CC(C)Oc1ccc(S(=O)(=O)N2CCOCC2)cc1NC(=O)CSC(=S)N1CCCC1	·	-1%	·	-18%	·	-1
CCOc1cc(/C=C2/C(=O)ON=C2C)cc(Br)c1O	-25%	-7%	3%	?	-6%	-67*
Cc1ccc(-c2ccc(C3C(C#N)=C(N)Oc4n[nH]c(C)c43)o2)cc1 (centres undefined)	?	-28%	-20%	-11%	-18%	·
Cc1ccc(-c2cc(C(=O)Nc3ccc(S(=O)(=O)Nc4ncccn4)cc3)[nH]n2)c(O)c1C	?	?	?	45µM*	-31%	-7
COc1ccc(S(=O)(=O)N2CCC(C(=O)N[C@@H](C)C(=O)NCc3cccnc3)CC2)cc1	·	7%	·	-12%	·	1
COc1cccc(CNC(=O)C2CCN(c3ncnc4c3nc3n4CCCCC3)CC2)c1	?	-5%	100µM*!	-3%	-21%	-2
C=CCOc1ccc(/C=C2\SC(=S)N(C(C(=O)O)c3ccccc3)C2=O)cc1 (centres undefined)	?	-13%[11.6 µM]	5%	79µM*	-4%	11
COc1ccc([N+](=O)[O-])cc1NC(=S)NC(C)=O	30%	3%	8%	-19%	-3%	-15
Cc1cc(Cl)ccc1NC(=O)CCC(=O)N/N=C/c1cc([N+](=O)[O-])ccc1O	49%	-3%[57.1 µM]	2%	-9%	4%	0
COc1ccc2ccccc2c1C1CC(=O)N2CN(Cc3ccco3)CSC2=C1C#N (centres undefined)	?	-11%	50µM*	89µM*	-42%	?
C=C(C(=O)O)c1ccc2ccccc2c1	79µM*	·	·	·	?	·
CC(C)Oc1ccccc1-c1nc(SCC(=O)c2ccc(F)cc2)n[nH]1	-8%	·	12%	-14%	-7%	·
O=C(CNC(=O)C1CCCCC1)OC(C(=O)c1ccccc1)c1ccccc1 (centres undefined)	1%	·	·	-6%	9%	·
COc1cc(/C=C2\SC(c3ccccc3)=NC2=O)cc(Cl)c1O	39%	?	-4%	?	-17%	-99*
